Data: PubChem BioAssay (NCI)
Compounds without any hit were thinned out: in the full panel of roughly 83,000, 20% have a hit.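 96-well plates, one dose, 48 hours. Percent growth reported; active if below 10.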 Active and inactive are the calls of the source.

These compounds were tested on MDA-MB-468 breast (assay: NCI-60 one-dose screen, 48 h (100 = growth as untreated, 0 = no growth, -100 = all killed)). Settings: 10 µM unless noted.

| SMILES | growth |
| --- | --- |
| Oc1ccc(/C=N/Nc2nnc(N/N=C/c3ccc(O)cc3O)c3ccccc23)c(O)c1 | -47.3% (active) |
| COc1cccc(C2C(C#N)=C(N)Oc3cc(OCCCCCC[P+](c4ccccc4)(c4ccccc4)c4ccccc4)ccc32)c1 (stereo not given) | -64.3% (active) |
| O=S(=O)(Nc1ccc(Cl)c(C(F)(F)F)c1)c1ccc(-c2cnc(C3CC3)o2)cc1 | -7.54% (active) |
| COc1ccc2c(c1)CC/C(=C\c1cncc(Br)c1)C2=O | 99.4% (inactive) |
| O=C(COc1ccc(Cl)cc1)N1CCN(Cc2ccc3c(c2)OCO3)CC1 | 98.5% (inactive) |
| CCOC(=O)CNN | 95.7% (inactive) |
| COc1ccc(NC(=O)[C@H](C)NC(=O)OC(C)(C)C)cc1C(=O)Nc1cccc(-c2cc(=O)c3c(OC)c(OC)c(OC)cc3o2)c1 | 4.39% (active) |
| COc1cc(/C=C2\COc3ccc(O)cc3C2=O)cc(OC)c1 | 54.1% (inactive) |
| CC(C)=CC/C=C(/C)[C@H]1CC[C@]2(C)[C@@H]1CC[C@@H]1[C@@]3(C)CC/C(=N/O)C(C)(C)[C@@H]3CC[C@]12C | 47.7% [100 µM] (inactive) |
| Fc1ccc(COc2ccc(Nc3ncnc4sc5c(c34)CCCC5)cc2)cc1 | 93.9% (inactive) |
| CCOC(=O)C12CCCC1=CC(=O)CC2 (stereo not given) | 110% (inactive) |
| Nc1ncc(-c2ccc3ncnc(Nc4cccc(Cl)c4)c3c2)cn1 | -26.4% (active) |
| CC/C=C1/C(=O)C=C[C@@H]1C/C=C\CCCC(=O)O | 73.5% (inactive) |
| O=C(O)c1ccc(-n2cc(CNc3ccc(Cl)cc3)c(-c3ccc(F)cc3)n2)cc1 | 106% (inactive) |
| CN(C)c1ccc2c(c1)OC(N)=C(C#N)C2c1ccc2c(c1)CCO2 (stereo not given) | 18.3% (inactive) |
| COc1ccc2c(c1)C(C)Cc1c(ncnc1-n1cnc3ccccc31)N2C (stereo not given) | 27.3% (inactive) |
| S=c1nn[nH]c2ccccc12 | 117% (inactive) |
| FC(F)(F)c1ccc2c(c1)N(CCCN1CCN(C3CC3)CC1)c1ccccc1S2 | 54.1% (inactive) |
| CCN(CC)S(=O)(=O)c1ccc(-c2nc(C(Cl)Cl)nc3cc(C)nn23)cc1 | -33.6% (active) |
| CC(C)(C)c1cc(C[P+](c2ccccc2)(c2ccccc2)c2ccccc2)cc(C(C)(C)C)c1O | -2.61% (active) |

| SMILES | growth |
| --- | --- |
| Oc1ccc(Cc2ccc(O)c(C3CC(c4ccc(Cl)cc4)=NN3)c2)cc1C1CC(c2ccc(Cl)cc2)=NN1 (stereo not given) | 23.3% (inactive) |
| CCCc1cc(=O)oc2c(C(=O)CC(C)C)c(O)c(CC=C(C)C)c(O)c12 | 1.81% (active) |
| CCCCCCCCCCCCCCCc1ccc(N)c(OC2OC(CO)C(O)C(O)C2O)c1 (stereo not given) | 76.5% (inactive) |
| COc1ccc(-c2n[nH]nc2-c2csc3ccccc23)cc1OC | 21.1% (inactive) |
| N#CC(=C1C=CC(=NO)C=C1)c1ccccc1 | 13.8% (inactive) |
| Clc1nn2c(Cn3cnc4c(NCc5ccccc5)ncnc43)nnc2c2ccccc12 | 35.3% (inactive) |
| Cn1cnc2nc[nH]c2c1=S | 107% (inactive) |
| CC(C)(C)C(CCc1ccc(Cl)cc1)N1CCN(C2CCCCC2)CC1 (stereo not given) | 58.3% (inactive) |
| CC(C)(C)OC(=O)N1Cc2cc3ccccc3nc2C1CO (stereo not given) | 71.7% (inactive) |
| Cc1cc(C)c(NC(=O)c2sc3nc4c(cc3c2N)C(=O)CCC4)c(C)c1 | -27.2% (active) |
| NC1=NN(c2ccccc2)C(=O)/C1=C/c1ccc(Cl)cc1 | 114% (inactive) |
| O=C(/C=C/c1ccccc1Br)c1cccc(OCCCCOc2cccc(C(=O)/C=C/c3ccccc3Br)c2)c1 | 95.4% (inactive) |
| C[C@@H](C(=O)NCCCC#Cc1cnc(Nc2ccc(C#N)cc2)nc1NC1CC1)N(C)C(=O)/C=C/CN(C)C | 39.2% (inactive) |
| Brc1cccc(-n2ncc3c(Nc4ccc(-c5nnc(-c6ccccc6)o5)cc4)ncnc32)c1 | 101% (inactive) |
| CN1CCN(c2ccc3nc(-c4cc(C(C)(C)C)c(O)c(C(C)(C)C)c4)[nH]c3c2)CC1 | 65.4% (inactive) |
| CC/C=C\C[C@H]1C/C=C2/C(=O)C=C[C@@H]2C/C=C\CCCC(=O)O1 | -33.6% (active) |
| COC(=O)c1ccc(CSc2nnc(-c3ccncc3)o2)cc1 | 115% (inactive) |
| O=C(Nc1ncc(Cc2cc(C(F)(F)F)ccc2Cl)s1)c1cccs1 | -0.706% (active) |
| COc1ccccc1NC(=O)COc1ccc(/C=C2/Oc3cc4occc4c(OC)c3C2=O)cc1OC | 102% (inactive) |
| COc1ccc(-c2cc(-c3nnc(SCC(=O)Nc4ccc(/C(C)=N\O)cc4)o3)c3ccccc3n2)cc1 | 106% (inactive) |
